PubChem BioAssay AID492998 (Southern Research Specialized Biocontainment Screening …, 2010)
Among all 2,300 compounds or so, about 550 (24%) were called active. These entries were drawn from the full list. Entries with a potency or affinity are not part of this list. Unmarked numbers belong to inactive results. No rule for the calls is given here.

Assay: Vero E6 cell cytotoxicity, dose response, cytotoxicity control for non-replicating M. tuberculosis project, secondary assay (AID 492998);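 also: 100% = vehicle-treated cells and 0% = background wells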
Settings: series mostly up to 20 µM; viability: at the top concentration

| Structure (SMILES) | viability [%] |
| --- | --- |
| Cc1cc(OCCOCCNCc2ccccc2)ccc1C(C)C | 95.5 |
| O=C(OCC#CCSc1nc2ccccc2o1)c1ccco1 | 96.6 |
| COc1ccc(O)c(C(=O)CC(=O)c2ccc(F)cc2)c1 | 74 |
| O=C(Nc1ccccc1N1CCCC1)c1cccc(F)c1 | 103 |
| C/C(=N\O)c1cc(Cl)ccc1O | 94.6 |
| O=C(CCNc1cccc(F)c1)c1cccc([N+](=O)[O-])c1 | 81 |
| CC12CC3CC(C)(C1)CC(C(=O)N1CCCC1)(C3)C2 | 110 |
| CSc1ccc(CNc2ncc(-c3cccc([N+](=O)[O-])c3)n2C)cc1 | 95.1 |
| COc1cccc(NC(=O)COC(=O)Cc2ccc(Br)cc2)c1 | 108 |
| CC(C)(C)NCC1(CO)SC(N)=NC1=O (stereo not drawn) | 95.3 |
| Cc1cc(C)nc(SC2CC(=O)N(c3ccc(C)c(C)c3)C2=O)n1 (stereo not drawn) | 72.2 |
| O=C(COc1ccccc1)NC1CCCCC1 | 107 |
| O=C(OCn1nnc2ccccc2c1=O)C1CCCCC1 | 94.4 |
| Cc1ccc2nc(C)c3c(c2c1)COC3 | 100 |
| Cc1cc2cc(CNC(=O)COc3ccccc3)ccc2n1C | 96.2 |
| CC1CC(C)CN(CCOCCSc2ccc(Cl)cc2)C1 (stereo not drawn) | 87 |
| COc1ccc(Cl)cc1N=Cc1c(O)c2ccccc2oc1=O | 76.4 |
| O=C(COC(=O)c1cc(Br)ccc1Cl)NC1CCCC1 | 105 |
| COC(=O)COc1ccc(S(=O)(=O)N2CCN(c3ccccc3F)CC2)cc1 | 102 |
| O=C1/C(=C\c2ccco2)SC(=S)N1c1ccc(O)cc1 | 103 |
| Cc1ccccc1OCCC(=O)OCC(=O)NNC(=O)c1cccs1 | 104 |
| CCSc1ncc(/C=N/Nc2ccc(Cl)cc2)n1C | 90.2 |
| O=C(COC(=O)CCc1c[nH]c2ccccc12)Nc1ccc([N+](=O)[O-])cc1 | 101 |
| CCCCOC(=O)C1CCCC(C(=O)OCCCC)N1 (stereo not drawn) | 113 |

| Structure (SMILES) | viability [%] |
| --- | --- |
| O=C(COc1ccc2c(c1)CCC2)Nc1ccccn1 | 95.7 |
| O=C1NC(=O)N(Cc2ccc(F)cc2)C(=O)/C1=C\c1ccc([N+](=O)[O-])s1 | 93.5 |
| O=C1NC(=O)N(Cc2ccco2)C(=O)/C1=C\c1cccn1CCOc1ccc(Cl)cc1 | 98.7 |
| OC(CNCCc1ccc(C(F)(F)F)cc1)COc1cccc2ccccc12 (stereo not drawn) | 82 |
| O=C(COC(=O)c1cc(Cl)ccc1O)c1ccc2c(c1)OCO2 | 105 |
| O=C1CC(Sc2ncccn2)C(=O)N1c1ccccc1C(F)(F)F (stereo not drawn) | 102 |
| CCOC(=O)c1c(NC(=O)C2COc3ccccc3O2)sc2c1CC(C)(C)NC2(C)C (stereo not drawn) | 85.6 |
| CCOC(=O)CCS(=O)(=O)c1nc(-c2ccccc2)cc(C(F)(F)F)n1 | 95.2 |
| COc1ccc(NC(=O)Nc2ccc(O)c3ccccc23)cc1 | 75.5 |
| CCOc1ccc2ccccc2c1/C=N/NC(=O)c1ccncc1 | 95.5 |
| Cc1ccc(S(=O)(=O)/N=C(\CCl)N2CCOCC2)cc1 | 96.7 |
| Cc1cc(CN(C)C)c(O)c(C2(C)CCCCC2)c1 | 106 |
| CCCCNC(=O)N1CCc2ccccc2C1 | 96.6 |
| CCOc1ccccc1OC(=O)c1cc2ccccc2oc1=O | 95.6 |
| Cc1ccc(NC(=O)C2CC2c2ccccc2)cc1 (stereo not drawn) | 97.4 |
| O=c1oc(-c2ccccc2[N+](=O)[O-])nc2ccccc12 | 92.6 |
| CN(/N=C/c1ccc([N+](=O)[O-])o1)c1ccccc1 | 114 |
| COc1ccc(OC)c(N2C(=O)NC(=O)/C(=C/c3ccc([N+](=O)[O-])s3)C2=O)c1 | 88.5 |
| CCC(=O)N1CCN(c2cc3c(cc2F)c(=O)c(C(=O)O)cn3CC)CC1 | 97.8 |
| O=C(COC(=O)c1ccccn1)Nc1cccc(Cl)c1Cl | 97.1 |
| CCOC(=O)C1CCCN(Cc2nc(Cc3ccccc3Cl)no2)C1 (stereo not drawn) | 110 |
| CCCCCOc1ccc(CSC2=NCCN2)cc1[N+](=O)[O-] | 78 |
| Cc1cc(Br)ccc1OCCCCN1CCC(C)CC1 | 98 |
| CCc1ccc(C(C)NC(=O)C2CCCO2)cc1 (stereo not drawn) | 109 |

| Structure (SMILES) | viability [%] |
| --- | --- |
| O=C(Nc1ccc(S(=O)(=O)N2CCOCC2)cc1)c1ccc([N+](=O)[O-])s1 | 74.6 |
| CC1CCN(S(=O)(=O)c2cccc(C(=O)Oc3ccc([N+](=O)[O-])cc3)c2)CC1 | 101 |
| CCS(=O)(=O)c1ncc(Cl)c(C(=O)Nc2ccc(S(=O)(=O)N3CCC(C)CC3)cc2)n1 | 88.8 |
| Cc1ccc(-c2ccc(/C=N/NC(=O)CN3CCOCC3)o2)cc1[N+](=O)[O-] | 87.5 |
| COc1cccc(NC(=O)c2ccc(Cn3cc([N+](=O)[O-])cn3)o2)c1 | 115 |
| CCN1CCN(Cc2cc(C(C)(C)C)c(O)c(C(C)(C)C)c2)CC1 | 98.1 |
| O=C(N/N=C/c1ccc(OC(=O)c2cccs2)cc1)c1ccccn1 | 100 |
| COc1cc(C2C3=C(CC(C)(C)CC3=O)OC(N)=C2[N+](=O)[O-])ccc1O (stereo not drawn) | 98.8 |
| CC(C)CCNCC(O)CON=C1c2ccccc2-c2ccccc21 (stereo not drawn) | 82.9 |
| O=C(O)c1ccc(NS(=O)(=O)/C=C/c2ccccc2)cc1O | 95.3 |
| O=C(NNc1ccc([N+](=O)[O-])cc1)c1ccccc1Cl | 101 |
| CCOC(=O)N/N=C\c1ccc([N+](=O)[O-])s1 | 81.2 |
| CCCOC(=O)c1ccc(NC(=O)Cc2cccs2)cc1 | 109 |
| CCOc1ccc(NC(=O)CCC(=O)N/N=C/c2ccc([N+](=O)[O-])s2)cc1 | 78.7 |
| O=C(N/N=C/c1ccc(Br)s1)c1ccccc1[N+](=O)[O-] | 79.6 |
| Cc1cccc(NCc2ccc([N+](=O)[O-])s2)c1 | 87.4 |
| Cc1ccc(C2=N/C(=C\c3cccnc3)C(=O)O2)cc1 | 106 |
| CCOC(=O)c1cc(COc2cc(Cl)cc(Cl)c2)on1 | 98.4 |
| O=C(c1cc2ccccc2o1)c1nc2c(n1O)CCCCC2 | 104 |
| Nc1cccn2c(-c3ccc(Cl)cc3)cnc12 | 101 |
| CC1(C(=O)OCC(=O)Nc2nnc(-c3ccccc3)o2)CC1(Cl)Cl (stereo not drawn) | 71.1 |
| CCOC(=O)C1CCCc2c1[nH]c1c(C(N)=O)cccc21 (stereo not drawn) | 106 |
| Cc1ccc(Oc2c(C(N)=O)cc([N+](=O)[O-])cc2[N+](=O)[O-])cc1 | 94.9 |
| COc1cc(/C=C/c2ccc3c([N+](=O)[O-])cccc3n2)ccc1OCC(=O)O | 99.9 |

| Structure (SMILES) | viability [%] |
| --- | --- |
| CCC1CCc2sc(C(=O)NNC(=O)c3ccncc3)cc2C1 (stereo not drawn) | 106 |
| CN(CCS(=O)(=O)c1ccc(Cl)cc1)Cc1cccnc1 | 85 |
| CC(=O)c1ccc(NC(=O)c2cc(CC(C)C)on2)cc1 | 106 |
| CC(C)(C)Nc1nc(NC(C)(C)C)nc(-n2ccnc2)n1 | 79.9 |
| O=C(NC(=S)Nc1ccc(F)cc1)C1CCCCC1 | 89.2 |
| COC(=O)COc1cccc(NC(=O)c2ccc(Cl)cc2)c1 | 106 |
| O=C(NNC(=O)c1ncc(Cl)c(Cl)c1Cl)c1ccc(F)cc1 | 87 |
| Cc1cc(NC(=O)COc2ccccc2)ccc1Cl | 90.2 |
| CCc1ccc(OCC(=O)Nc2ccncc2)c(Br)c1 | 96.3 |
| CCc1ccc(NC(=O)C(=O)NNC(=O)COc2cccc(OC)c2)cc1 | 97.4 |
| CC(C)c1ccc(OCC(=O)NNC(=O)c2cnccn2)cc1 | 91 |
| Cc1cc(Br)ccc1OCC(=O)NNC(=O)C(=O)Nc1ccccc1 | 102 |
| Cc1cc(OCC(=O)Nc2ccncc2)ccc1Br | 108 |
| O=C(Oc1cccnc1)c1ccc(Cl)c(Cl)c1 | 121 |
| Cc1cc2cc(CNC(=O)C3CCCC3)ccc2n1C | 105 |
| O=C(CCC1CCCCC1)NCc1ccc(F)cc1 | 105 |
| Clc1ccc(SCCCCN2CCNCC2)cc1 | 85 |
| O=C(NCC1CCCCC1)c1ccc([N+](=O)[O-])cc1 | 94.3 |
| CCCCOC(=O)c1ccc(NC(=O)c2nn(C)cc2Br)cc1 | 79.3 |
| O=C(NCCSc1ccccc1)c1ccc(Br)cc1 | 107 |
| Cc1ccc2cc(/C=N/NC(=O)[C@H](C)NC(=O)OC(C)(C)C)c(Cl)nc2c1 | 95.6 |
| CN1CC(=O)NC1=NC(=O)C12CC3CC(CC(C3)C1)C2 | 77.2 |
| Cc1cc(Br)ccc1OCCCCN1CCCCC1 | 80.3 |
| CCOC(=O)c1csc(NC(=O)COc2ccc(Cl)cc2Cl)n1 | 98.5 |

| Structure (SMILES) | viability [%] |
| --- | --- |
| CCOc1ccc(Cn2c(=O)oc3ccccc32)cc1 | 102 |
| CC1C/C(=N/N2C(=O)CSC2=S)CC(C)(C)C1 (stereo not drawn) | 96.3 |
| CC1=C(/C=C/C(C)=N\NC(=O)c2ccncc2)C(C)(C)CCC1 | 95.3 |
| C/C(=N/NC(=O)c1ccncc1)C1=C(O)CC(C)(C)CC1=O | 107 |
| C=CCNCC(=O)N1N=C(c2ccc3ccccc3c2)CC1c1ccc(OC)cc1 (stereo not drawn) | 76.9 |
| CCn1ccc(C(=O)Nc2cccc(Cl)c2)n1 | 99.4 |
| CCn1nnc(NC(=O)c2sc3ccccc3c2Cl)n1 | 93.4 |
| CCCc1cc(C(=O)Nc2cccc(C(C)=O)c2)no1 | 104 |
| CC(C)(C)c1ccc(OCCC(=O)OCC(=O)NC2CCCCC2)cc1 | 80.5 |
| COC(=O)CCC(=O)Nc1sc(Cc2ccccc2)c(C)c1C(N)=O | 93.4 |
| COc1ccc(C(CNC(=O)c2cccc(NS(=O)(=O)c3ccc(C)c(F)c3)c2)N2CCCC2)cc1 (stereo not drawn) | 92 |
| COC(=O)c1ccccc1Sc1ncnc2onc(C)c12 | 87.7 |
| Cc1noc2ncnc(Sc3ccc(Br)cc3)c12 | 72.2 |
| CCOC(=O)CNc1ccc(C(=O)OCC)cc1[N+](=O)[O-] | 95.5 |
| CC(C)c1ccc(N2C(=O)NC(=O)/C(=C/C=C/c3ccco3)C2=O)cc1 | 98 |
| Brc1ccc(CSc2nnc(-c3ccco3)o2)cc1 | 107 |
| CCCc1ccc(OCc2ccc(C(=O)N/N=C/c3cccnc3)o2)cc1 | 96.3 |
| NC(=O)c1ccc(N=Cc2ccc([N+](=O)[O-])s2)cc1 | 92.6 |
| Cc1cc(C)n(CC(=O)N/N=C/c2ccc([N+](=O)[O-])s2)n1 | 70.8 |
| CN1C(=O)NC(=O)/C(=C/c2ccc([N+](=O)[O-])s2)C1=O | 97 |
| O=c1oc(/C=C/c2ccc([N+](=O)[O-])s2)nc2ccccc12 | 99.9 |
| NNC(=O)CNC(=O)C12CC3CC(CC(C3)C1)C2 | 95.4 |
